Experimental data as given in PubChem BioAssay AID602350 (Broad Institute, 2012).
Entries with a potency or affinity are not part of this list. The source made the active and inactive calls.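 Rule for the calls: active = absorbance falls by 30% or more versus neutral controls, with a potency fitted within twice the top valid dose; inconclusive = no clear call, values can overlap the other calls; inactive = change opposite to expected direction, plus the rest.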

target: Protein disulfide-isomerase (Homo sapiens) (UniProt P07237); assay: PDI inhibitors, insulin aggregation turbidity, dose response, biochemical, absorbance, cherry-picked samples (AID 602350); settings: recombinant PDI insulin aggregation, absorbance 650 nm, 90 min; series mostly up to 19.5 µM
Sequence (P07237 whole entry, looked up): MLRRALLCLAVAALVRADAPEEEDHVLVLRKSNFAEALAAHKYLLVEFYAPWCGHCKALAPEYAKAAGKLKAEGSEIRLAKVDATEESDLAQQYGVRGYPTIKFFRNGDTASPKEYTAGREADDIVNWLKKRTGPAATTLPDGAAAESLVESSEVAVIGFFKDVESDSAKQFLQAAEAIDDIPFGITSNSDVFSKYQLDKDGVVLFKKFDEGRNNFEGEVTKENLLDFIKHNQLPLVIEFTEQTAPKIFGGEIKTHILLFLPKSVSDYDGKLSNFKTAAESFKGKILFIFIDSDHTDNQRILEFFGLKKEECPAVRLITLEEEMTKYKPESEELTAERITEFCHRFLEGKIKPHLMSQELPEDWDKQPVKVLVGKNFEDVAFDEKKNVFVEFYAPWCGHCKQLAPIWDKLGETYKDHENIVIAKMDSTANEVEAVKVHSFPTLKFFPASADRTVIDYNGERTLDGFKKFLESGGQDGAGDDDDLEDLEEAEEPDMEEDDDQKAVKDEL

Row | SMILES | outcome
1 | COc1ccc(C[C@@H]2CN3C(=NC[C@@H]3Cc3ccc(O)cc3)N2C[C@H](C)NC(=O)CCC2CCCCC2)cc1 | inactive
2 | CSc1cccc(NC(=O)CN(C)S(=O)(=O)c2ccc(F)cc2)c1 | inactive
3 | CC(C)Cn1c(N)c(C(=O)COC(=O)c2ccc(O)cc2)c(=O)n(C)c1=O | inactive
4 | O=C(NC(Cc1c[nH]c2ccccc12)C(=O)N/N=C/c1cccnc1)c1cccs1 (configuration not stated) | inactive
5 | O=C(O)CCc1ccc(-c2cccs2)n1NC(=O)c1ccco1 | inactive
6 | COc1ccccc1NS(=O)(=O)c1cccc(C(=O)NCC2(N(C)C)CCCCC2)c1 | inactive
7 | CC(=O)c1ccc(OCc2cc(C(=O)N3CCCCC3c3cccnc3)no2)cc1 (configuration not stated) | inactive
8 | CCc1ccc2[nH]c(=O)c(CN(Cc3ccccc3OC)Cc3nnnn3Cc3ccco3)cc2c1 | inactive
9 | Oc1cccc(-c2nc3c4c(ncn3n2)-c2ccccc2CC42CCCC2)c1 | inactive
10 | CCc1ccc(NC(=O)Nc2ccncc2)cc1 | inactive
11 | Cc1ccc(N2CC(C(=O)N3CCCCCC3)CC2=O)cc1 (configuration not stated) | inactive
12 | CNC[C@@H]1Oc2c(NS(C)(=O)=O)cccc2C(=O)N([C@@H](C)CO)C[C@H]1C | inactive
13 | CC12CCC3c4ccc(O)cc4CCC3C1CCC2=O (configuration not stated) | inactive
14 | CC(=O)N(C)C1(c2nnnn2CCOC(=O)Nc2ccc(Cl)cc2)CCCCC1 | inactive
15 | C=CCn1c(C(CCCC)CC(O)COCC(C)C)n[nH]c1=S (configuration not stated) | inactive
16 | CCn1c(SCC(=O)NC2CC2)nnc1-c1ccccc1 | inactive
17 | COc1ccc(N(Cc2cc3cc(OC)ccc3[nH]c2=O)C(=O)C2CCCO2)cc1 (configuration not stated) | inactive
